This note sets out measurements from PubChem BioAssay (NCATS).

“And” between values parts separate entries of the source, which are not always exact repeats. Identical values can stand only once. Results filed as inconclusive are left out. Entries that show only a call come without a potency. The source holds several records for some structures; these can differ, active in one and inactive in another. The source made the active and inactive calls. Calls come from the whole dose curve; as a rule, active = well fitted inhibition curve with a large enough effect; inconclusive = small, poorly fitted or top-dose-only effect; inactive = no such curve, though single readings can be large or run the other way.
Potency is the fitted concentration of half-maximal effect.

The experiment in a line: NS1 protein of Zika virus - qHTS assay to identify small molecule inhibitors in human HEK 293 cells (AID 1347053). Note: nearly all actives have a fitted effect of over 55% in size. Conditions: HEK293 ZIKV MR766 infection, NS1 TR-FRET, 24 h; series mostly up to 46.1 µM. From the text: National Center for Advancing Translational Sciences [NCATS]
Johns Hopkins University School of Medicine
The non-structural 1 (NS1) protein of zika virus is known to associate with the viral replication complex. This cell-based TR-FRET ZIKV NS-1 assay measures the increased NS-1 protein in human HEK 293 cells after a 24-hour Zika virus infection by a TR-FRET assay readout. A decrease in the Time-resolved fluorescence energy transfer (TR-FRET) signal in this assay by small molecule treatment indicates an inhibitory effect of the small molecule on the expression of Zika virus NS1 correlating with Zika virus replication.
HEK 293 cells were cultured in EMEM (ATCC, Cat. # 30-2003) medium with 10% fetal bovine serum (GE healthcare Life Sciences, Cat. # SH30071.03), and 1% Pen/Strep (Gibco, Cat. # 15140-122). Cells were seeded in the assay plate and incubated at 37 C with 5% CO2 for 20 hours. Compounds were added to cells and incubated for one hour before addition of ZIKV MR766 strain solution to cells (MOI = 0.5). After an incubation at 37 C for 24 hours, the reagent mixture of TR-FRET ZIKV NS1 assay using two anti-ZIKV NS1 antibodies was added to assay plates. The TR-FRET signals in assay plates were measured using an Envision plate reader (PerkinElmer). Data were normalized by using the cell-containing wells without ZIKV as a negative control (0% NS-1) and wells containing ZIKV infected cells as a positive control (100% NS-1 level).
As to `CC(C)OC(=O)OCOP(=O)(CO[C@H](C)Cn1cnc2c(N)ncnc21)OCOC(=O)OC(C)C`, the Potency entry was “inactive”.
For `COc1ccccc1OCC(O)COC(N)=O` (stereo not given) the value was “inactive”.
For `NC(=O)c1ccc2[nH]ccc2c1`, the Potency result was “inactive”.
For `NC1(c2ccc(-c3nc4ccn5c(=O)[nH]nc5c4cc3-c3ccccc3)cc2)CCC1` the value was 9.35 µM (active).
In the case of `CO[C@@H]1[C@@H](OC(N)=O)[C@@H](O)[C@H](Oc2ccc3c(O)c(NC(=O)c4ccc(O)c(CC=C(C)C)c4)c(=O)oc3c2C)OC1(C)C`, the Potency entry is “inactive”.
For `Cn1nnc2c(C(N)=O)ncn2c1=O` the value was “inactive”.
Regarding `NS(=O)(=O)c1cc2c(cc1Cl)NC(C(Cl)Cl)NS2(=O)=O` (stereo not given), the Potency result is “inactive”.
For `CC1CC2C3CCC4=CC(=O)C=C[C@]4(C)[C@@]3(F)[C@@H](O)C[C@]2(C)[C@@]1(O)C(=O)CO` (stereo not given in full) the value was “inactive”.
On to `CC(C)(Sc1cc(C(C)(C)C)c(O)c(C(C)(C)C)c1)Sc1cc(C(C)(C)C)c(O)c(C(C)(C)C)c1`, for which the Potency entry was “inactive”.
As for `CC(C)(C)C(=O)OCOP(=O)(COCCn1cnc2c(N)ncnc21)OCOC(=O)C(C)(C)C`, the entry is “inactive”; as for `C1CCC(C(CC2CCCCN2)C2CCCCC2)CC1` (stereo not given), 10 µM (active) and 11.8 µM (active); as for `CNC1CCCN(c2c(F)cc3c(=O)c(C(=O)O)cn(C4CC4)c3c2OC)C1` (stereo not given), “inactive”.
As to `Cc1noc(NS(=O)(=O)c2ccc(N)cc2)c1C`, the Potency result is “inactive”.
For `CC1=CC(=O)c2ccccc2C1=O` the value was “inactive”; for `O=C(O)CSCC(=O)NC1CCSC1=O` (stereo not given), “inactive”.
Regarding `NNC(=O)c1ccncc1`, the Potency entry is “inactive”.
For `CN(C)CCc1c[nH]c2ccc(C[C@H]3COC(=O)N3)cc12` the value was “inactive”; for `N[C@@H](C(=O)N[C@@H]1C(=O)N2C(C(=O)O)=C(Cl)CS[C@H]12)c1ccccc1`, “inactive”.
As for `CCC(=O)O[C@]1(C(=O)CCl)[C@@H](C)C[C@H]2[C@@H]3CCC4=CC(=O)C=C[C@]4(C)[C@@]3(F)[C@@H](O)C[C@@]21C`, the entry is “inactive”; as for `CN1CCN(c2c(F)cc3c(=O)c(C(=O)O)cn4c3c2OCN4C)CC1`, “inactive”; as for `COc1ncnc(NS(=O)(=O)c2ccc(N)cc2)c1OC`, “inactive”.
For `Cn1c(=O)c2c(ncn2CC(O)CO)n(C)c1=O` (stereo not given) the value was “inactive”.
With `Cc1cc(NS(=O)(=O)c2ccc(N)cc2)no1`, the Potency entry was “inactive”.
For `COc1cc2c(Nc3ccc(Br)cc3F)ncnc2cc1OCC1CCN(C)CC1` the value was “inactive”.
`O=C(O)c1ccc(-n2nc(-c3ccccc3O)nc2-c2ccccc2O)cc1`: the Potency entry is “inactive”.
As for `CCOC(=O)[C@H](CCc1ccccc1)N[C@H]1CS[C@H](c2cccs2)CN(CC(=O)O)C1=O`, the entry is “inactive”.
For `CC1=NN(c2ccccc2)C(=O)C1`, the Potency result is “inactive”.
For `CC(C)C[C@H](NC(=O)[C@H](CCc1ccccc1)NC(=O)CN1CCOCC1)C(=O)N[C@@H](Cc1ccccc1)C(=O)N[C@@H](CC(C)C)C(=O)[C@@]1(C)CO1` the value was 0.118 µM (active).
In the case of `CCOC(=O)c1ccc(OC(=O)CCCCCN=C(N)N)cc1`, the Potency result was “inactive”.
For `O=C(O)CCn1c2c(c3ccccc31)C[C@H](NS(=O)(=O)c1ccc(F)cc1)CC2` the value was “inactive”.
As for `CCn1cc(C(=O)O)c(=O)c2cc(F)c(N3CCNCC3)cc21`, the Potency entry is “inactive”.
As for `N[C@@H](Cc1ccc(O)c(O)c1)C(=O)O`, the Potency entry was “inactive”.
As for `Cc1cccc(Nc2ccncc2S(=O)(=O)NC(=O)NC(C)C)c1`, the entry is “inactive”; as for `CO[C@@]12[C@H](COC(N)=O)C3=C(C(=O)C(C)=C(N)C3=O)N1C[C@@H]1N[C@@H]12`, “inactive”; as for `CS(=O)(=O)c1ccc([C@@H](O)[C@@H](CO)NC(=O)C(Cl)Cl)cc1`, “inactive”.
As for `CCCCCCNC(=O)n1cc(F)c(=O)[nH]c1=O`, the Potency result was “inactive”.
As for `COC(c1ccccc1)(c1ccccc1)[C@H](Oc1nc(C)cc(C)n1)C(=O)O`, the entry is “inactive”.
For `CN(C)c1ccc(C(=C2C=CC(=[N+](C)C)C=C2)c2ccc(N(C)C)cc2)cc1` the value was “inactive and 3.72 µM (active)”; for `O=NN(CCCl)C(=O)NC1CCCCC1`, “inactive”.
In the case of `C[C@@H]1C[C@H]2[C@@H]3CCC4=CC(=O)C=C[C@]4(C)[C@@]3(Cl)[C@@H](O)C[C@]2(C)[C@@]1(OC(=O)c1ccco1)C(=O)CCl`, the Potency entry was “inactive”.
